HCMV inh – blocks human cytomegalovirus replication | HFF cells, HCMV-luciferase reporter, 72 h; active compounds read low | 4.5% of 410,000 active | activity change, negative = inhibition, % at 57.5 µM; in the data active = activity change below about -60%; inconclusive = no clear call, values can overlap the other calls; inactive = above about -39%
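Two compound doses tested in HFFs infected with HCMV-luciferase, MOI 1 PFU/cell, 72 h at 37C. Lysate luminescence read with OneGlo; data normalized against buffer-only and 10uM Salinomycin inhibitor controls.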
Lassa entry inh – Lassa virus entry inhibition; Lassa virus pseudotype entry inhibition, cell reporter; Potency, µM (top dose mostly 37.9 µM), without a hit: at the highest dose activity change, negative = inhibition, usual class: inhibitors; 1.2% of 300,000 active; AID 540256; calls by dose curve; tested in HEK293 cells; also: potency is read from the fitted curve at half-maximal effect; nearly all actives have a fitted effect of over 50% in size
MARV entry inh – Marburg virus entry inhibition; 1.8% of 300,000 active; Potency, µM (highest dose often 37.8 µM), for inactives: at the highest dose activity change, negative = inhibition, actives largely listed as inhibitors; Marburg virus pseudotyped entry inhibition, cell reporter; calls by dose curve; tested in HEK293 cells; also: potency is read from the fitted curve at half-maximal effect
HCV inh – inhibitors of hepatitis C virus infection | Huh7.5.1 HCVcc-Cre infection, luciferase reporter, 44 h | Potency, µM (doses to about 41.8 µM), for the others: top-dose activity change, negative = inhibition, hits mostly inhibitors | 3.4% of 340,000 active; active = well fitted inhibition curve with a large enough effect; inconclusive = small, poorly fitted or top-dose-only effect, or another doubt; inactive = no such curve, though single readings can be large or run the other way; also: potency is read from the fitted curve at half-maximal effect
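Infectious HCV cell culture screen: compound-treated cells (1,000/well, pre-plated 4 h) are infected with HCVcc-Cre at roughly 0.5 moi and grown 44 h. Infection is quantified by luciferase signal after 15 min substrate incubation at room temperature.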
FMDV antiviral – blocks foot and mouth disease virus; FMDV antiviral cell-based qHTS; Potency, µM (titrated, usually from 57.9 µM), for inactives: top-dose activity change, negative = inhibition, usual class: inhibitors; 1.2% of 410,000 active; AID 1159524; calls by dose curve; tested in HEK293T cells; also: read-out not given here; potency is read from the fitted curve at half-maximal effect; nearly all actives have a fitted effect of over 45% in size
* hit, by the source's call; ? = inconclusive; . = not tested or not shown; + = active, no number; ! = not active in a repeat; [ ] = remark or other dose. Rows were chosen to be rich in hits. Some 7.9% of all compounds tested hit in one or more screens of this group. % is scaled to controls: 0 for no effect and ±100 for the full control effect.

SMILES	HCMV inh	Lassa entry inh	MARV entry inh	HCV inh	FMDV antiviral
O=S(=O)(c1cc(C(F)(F)F)ccc1Cl)N1CCCCCC1	-29	-7%	-5%	6%	.
COc1ccc(NC(=O)c2cccc3c(=O)c4c([nH]c23)CCCC4)cc1	-19	?	4%[46.1 µM]	.	-18%
COCC(=O)N1[C@@H]2c3cccc(=O)n3C[C@@H]2[C@@H](CO)[C@@H]1C(=O)NCc1ccccc1F	0	.	.	.	.
COc1ccc(NS(=O)(=O)c2cc(NC(=O)c3ccncc3)ccc2N2CCOCC2)cc1	-27	7%	-20%	0%	73%
CCCS(=O)(=O)N1CCN=C1SCc1cccnc1	-62*	-4%	16%[46.1 µM]	5%	10%
CC(=O)OC[C@H]1O[C@@H](ON=C(C)CCC(=O)OC[C@H]2O[C@H](C#Cc3ccccc3)C=C[C@H]2Oc2ccc(C)cc2)[C@H](OC(C)=O)[C@@H](OC(C)=O)[C@H]1OC(C)=O	.	.	9%[14.2 µM]	.	.
CC(=O)Nc1ccc(NC(=O)c2nc(SCc3ccccc3C)ncc2Cl)cc1	-15	1%[46.1 µM]	24%[46.1 µM]	.	0%
Cc1ccc(-c2c[n+](CC(=O)c3ccc(Br)cc3)c3n2CCCCC3)cc1	-88*	?	10µM*	-8%	?
COCCCN(C(=O)c1cc2c(s1)CCCCC2)c1c(N)n(Cc2ccccc2)c(=O)[nH]c1=O	-39	10µM*	-17%[46.1 µM]	?	-13%
CCOc1cccc(N2C(=O)/C(=C/c3ccco3)C(=O)NC2=S)c1	49	.	.	-22%	-15%
Cc1cc(-n2c(C)cc(C(=O)COc3ccc(F)c(F)c3)c2C)no1	.	.	.	10µM*	44%
COc1ccc2nc(N(Cc3cccnc3)C(=O)CCc3ccccc3)sc2c1	-31	-25%[46.1 µM]	.	.	22%
CC(C)NC(=O)N(C)C[C@H]1Oc2ccc(NC(=O)C3CCCCC3)cc2C(=O)N([C@H](C)CO)C[C@@H]1C	50	.	.	7%	7%
COc1ccc(C=C(C(C)=O)C(C)=O)cc1OC	25	-14%	-7%	3%	28µM*
CS(=O)(=O)c1cccc(C(=O)Nc2cccc(-c3nc4ccccc4[nH]3)c2)c1	5	?	0%[46.1 µM]	-18%	11%
c1ccc(-c2nn3cnnc3c3ccccc23)cc1	5	.	.	?	-18%
Cc1nc(N2CCCC2)c2ccsc2n1	-28	4%	17%	14µM*	-18%
O=C(O)c1cccc(-c2nnn(Cc3ccccc3)n2)c1	31	?	?	15%	-10%
Cc1ccc(NC(=O)COc2ccccc2)cc1S(=O)(=O)N1CCCCCC1	16	?	?	?	28µM*
COc1ccc(CN2CCOc3ccc(C(O)c4cccnc4)cc3C2)c(F)c1 (configuration not stated)	.	.	.	.	-30%
CCOC(=O)c1sc2nc(C)nc(NCc3cccnc3)c2c1C	?	?	-1%[46.1 µM]	-3%	-10%
CCc1nccn1CCC(=O)N1CCCC(N2CCN(c3cccc(Cl)c3)CC2)C1 (configuration not stated)	20	.	.	?	33%
CCCn1c2ccccc2c2cnn(CC(=O)NCCCN3CCCC(C)C3)c(=O)c21 (configuration not stated)	-65*	-27%[46.1 µM]	?	?	-7%
CCC(=Nc1ccc(OC)cc1OC)c1c(O)n(C)c(=O)n(C)c1=O	-25	-17%	?	?	32µM*
COC(=O)N/N=C/c1cn(Cc2ccc(Cl)cc2Cl)c2ccccc12	-39	?	13µM*	?	-11%
SMILES	HCMV inh	Lassa entry inh	MARV entry inh	HCV inh	FMDV antiviral
CC1CCc2c(sc3ncnc(N4CCOCC4)c23)C1 (configuration not stated)	-65*	10%	-21%	-26%	-28%
OC(c1ccc2c(c1)CN(Cc1ccc3nsnc3c1)CCO2)C1CCCCC1 (configuration not stated)	.	.	.	.	-10%
COc1ccc2c(c1)c(CC(=O)Nc1nnc(C3CC3)s1)c(C)n2C(=O)c1ccc(Cl)cc1	-76*	?	3.2µM*	14%	5%
COc1cccc(C(=O)CC(=O)C(=O)Nc2ccc(C)cc2Cl)c1	-13	29%[46.1 µM]	-29%[46.1 µM]	12%	-18%
COc1ccc(C(O)c2ncc(-c3ccccc3Cl)[nH]2)cc1 (configuration not stated)	-74*	.	.	.	38%
COc1cc(C2C(C(=O)Nc3ccccc3C)=C(C)Nc3nc(SCc4cc(C)ccc4C)nn32)ccc1O (configuration not stated)	-74*	-5%[46.1 µM]	.	.	-22%
COc1ccc(NS(=O)(=O)c2cc(NC(=O)c3cnc(C)cn3)ccc2N2CCCC2)cc1	-65*	?	?	?	65%
COc1cc2c(cc1OC)C(C)N(C(=O)c1sccc1C)CC2 (configuration not stated)	?	.	.	-4%	-8%
Cn1c(O)c(/C=C2\N=c3ccccc3=C2CCNC(=S)NC2CC2)c(=O)n(C)c1=O	16	-9%[46.1 µM]	7%[46.1 µM]	7%	13µM*
CCN(c1ccccc1C)S(=O)(=O)c1nnc(NC(=O)c2ccccc2C)s1	-8	?	.	.	0%
C=C1CCC(OC(C)=O)/C(C)=C/CC2[C@H]1CC2(C)C (some centres not stated)	.	.	.	.	-13%
CC(=O)N1CCN(c2ccc(OCC3CO[C@@](Cn4ccnc4)(c4ccc(Cl)cc4Cl)O3)cc2)CC1 (some centres not stated)	.	.	.	.	25µM*
CC1CN(Cc2csc(-c3ccc(Cl)cc3)n2)CC(C)O1 (configuration not stated)	?	-10%[46.1 µM]	?	11µM*	-16%
O=C(NCC1(N2CCOCC2)CCCCCC1)c1cnn(-c2nccc(-c3ccco3)n2)c1C1CC1	.	.	.	.	0%
O=C(CSc1nnc(Cc2cccs2)n1-c1ccccc1)NC1CCCCC1	-26	14µM*	-19%	-14%	7%
C=CC(=O)N1c2ccccc2Sc2ccc(NC(=O)OCC)cc21	-4	?	?	?	13µM*
COc1ccc(OCC(=O)Nc2ccc3c(c2)nc(CCn2ccccc2=O)n3C)cc1	?	.	.	-11%	-24%
O=C(Nc1ccc(OC(F)(F)F)cc1)N1CCc2nc(NCc3cccc(Oc4ccccc4)c3)ncc2C1	-92*	.	.	.	-30%
COC(=O)/C=c1/s/c(=C(/C#N)C(=O)N2CCCCC2)n(-c2ccccc2)c1=O	-69*	3%	-33%	2%	-15%
O=C(Nc1ccc(N2CCN(C(=O)c3ccco3)CC2)c(Cl)c1)c1cccnc1	-31	-1%[46.1 µM]	9%[46.1 µM]	?	-23%
Cc1ccc(O)c(C(=O)c2cnn(-c3ccccc3)c2)c1	52	0%	?	?	4%
CCOC(=O)C1=CN(Cc2cccc(F)c2)S(=O)(=O)N(C)C1c1ccc2ccccc2c1 (configuration not stated)	-26	.	.	11µM*	2%
CN(C)CCNC(=O)c1cccc(-c2cc(NC=O)c3ncc(-c4cccc(C(F)(F)F)c4)n3c2)c1	-61*	.	.	.	-2%
Cc1cccc(C)c1NC(=O)c1ccc2nc(CCc3ccccc3)oc2c1	-3	?	.	.	?
